Assay [1] has as its system Molm13. Briefly: cell viability relative to DMSO control (bortezomib = 0%); higher = less growth inhibition. The settings on record: 10 nM; 72 h. An outline of the steps:
(§1)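 Acute myeloid leukemia cells were plated at 1000 cells per well in 50 µL onto a 679-compound library of approved and investigational agents in 384-well plates and exposed to a single 10 nM dose for 72 h, in duplicate. Cell viability was measured by CellTiter-Glo luminescence on an EnVision reader. Readings were scaled to percentages by per-plate linear regression, with DMSO-treated cells set at 100% and positive-control-treated cells at 0%.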

Assay [2] deals with Mv4-11. Described as above. The settings on record: 10 nM; 72 h. In a few lines: as §1

Cell viability data for 33 molecules are collected here from the supplement of paper PMC8699584.

Several values for one entry are separate records, joined by “and”; a condition that tells them apart may be missing. Equal values may be shown once. Where a name gives a salt, the structure may show the parent alone. ± gives the standard deviation of the averaged measurements.

Take `Nc1[nH]nc2nnc(-c3c(-c4ccccc4)nn4ccccc34)cc12`: the cell viability in assay [1] amounted to 95.5 ± 1.6%; in assay [2] it was 109 ± 11%.
`C=CC(=O)N1CCC[C@@H](n2nc(-c3ccc(Oc4ccccc4)cc3)c3c(N)ncnc32)C1`: the cell viability in assay [1] was found to be 95.3 ± 9.3%; in assay [2], 93.2 ± 4.6%.
Take `CCCN(CCC)C(=O)C(CCC(=O)O)NC(=O)c1ccccc1` (stereo unspecified) [Proglumide]: the cell viability in assay [1] was determined as 100 ± 3%; in assay [2], 106 ± 24%.
For `Cc1nc(NC(=O)N2CCC[C@@H]2C(N)=O)sc1-c1ccnc(C(C)(C)C(F)(F)F)c1` [BYL-719(Alpelisib)], the cell viability in assay [1] came to 113 ± 6.5%; in assay [2], 102 ± 15%.
Regarding `Nc1nc(NC2CC2)cc(-c2cccc(Cl)c2Cl)n1`, the cell viability came to 115 ± 8.1% in assay [1] and 96.9 ± 4.4% in assay [2].
As to `c1cc(-c2cnn3cc(-c4ccc(N5CCNCC5)cc4)cnc23)c2cccnc2c1`, the cell viability in assay [1] came to 107 ± 1.7%; in assay [2] it was 103 ± 1.1%.
On the same counts, the results for `c1cc(-c2cnn3cc(-c4ccc(OCCN5CCCCC5)cc4)cnc23)ccn1` [Dorsomorphin dihydrochloride] are 58.3 ± 6.7% and 65.7 ± 3.6%.
On the same counts, the results for `O=C(NC(NC(=S)Nc1ccc(F)c([N+](=O)[O-])c1)C(Cl)(Cl)Cl)C(c1ccccc1)c1ccccc1` (stereo unspecified) are 109 ± 8.2% and 104.1 ± 0.92%.
On to `Cc1ccc(F)c(NC(=O)Nc2ccc(-c3cccc4[nH]nc(N)c34)cc2)c1`, for which the cell viability in assay [1] is 72.2 ± 9.9%; in assay [2] it was 97.7 ± 10%.
`CCOc1cn(-c2ccc(F)cc2C)nc1C(=O)Nc1ccc(Oc2ccnc3cc(OC)c(OC)cc23)c(F)c1`: the results for the cell viability in assay [1] and in assay [2] were 112 ± 20% and 109 ± 2.8%, respectively.
Take `CC(C)=CCc1cc2c(cc1O)oc(=O)c1c3ccc(O)cc3oc21` [Psoralidin]: the figures for the cell viability in assay [1] and in assay [2] were 111 ± 27% and 124 ± 22%, respectively.
For `CS(=O)(=O)c1ccc(-c2cnc(N)c(C(=O)Nc3ccccc3)n2)cc1` the same measures were 83.9 ± 3.9% and 93.76 ± 0.24%.
Consider `CC1(C)CC[C@]2(C(=O)O)CC[C@]3(C)C(=CC[C@@H]4[C@@]5(C)CC[C@H](O[C@@H]6O[C@H](C(=O)O)[C@@H](O)[C@H](O[C@@H]7OC[C@@H](O)[C@H](O)[C@H]7O)[C@H]6O)C(C)(C)[C@@H]5CC[C@]43C)[C@@H]2C1` [Momordin Ic], for which the cell viability in assay [1] came to 87.4 ± 13%; in assay [2], 106 ± 5%.
Consider `Cc1cnc(Nc2ccc(OCCN3CCCC3)cc2)nc1Nc1cccc(S(=O)(=O)NC(C)(C)C)c1`, for which the cell viability was 86.3 ± 1.3% in assay [1] and 92.97 ± 0.82% in assay [2].
On to `COc1cc(N2CCC(N3CCN(C)CC3)CC2)ccc1Nc1ncnc(Nc2ccccc2S(=O)(=O)C(C)C)n1`, for which the cell viability in assay [1] was determined as 96.5 ± 3.9%; in assay [2], 98.6 ± 15%.
On the same counts, the results for `Cn1c(=O)n(-c2ccc(C(C)(C)C#N)cc2)c2c3cc(-c4cnc5ccccc5c4)ccc3ncc21` [BEZ235 (NVP-BEZ235, Dactolisib)] are 113 ± 7.9% and 102 ± 6.4%.
On the same counts, the results for `Nc1ncnc2c1ncn2C1OC(COP(=O)(O)O)C(O)C1O` (stereo unspecified) [Adenosine 5'-monophosphate monohydrate] are 102 ± 34% and 97.2 ± 0.99%.
On the same counts, the results for `NC(=O)c1ncn([C@@H]2O[C@H](CO)[C@@H](O)[C@H]2O)n1` [Ribavirin] are 98.7 ± 13% and 106 ± 5.6%.
Turning to `FC(F)(F)c1ccc(CNc2ccc(Cc3c[nH]c4ncc(Cl)cc34)cn2)cc1`, the cell viability in assay [1] was found to be 112.2 ± 0.43%; in assay [2], 106 ± 19%.
With `CC(C)(C)c1nc2c3cc[nH]c(=O)c3c3cc(F)ccc3c2[nH]1` [Pyridone 6], the cell viability is 99.5 ± 18% in assay [1] and 106 ± 7% in assay [2].
On to `Cc1ncc(CO)c(CO)c1O` [Pyridoxine], for which the figures for the cell viability in assay [1] and in assay [2] were 95.3 ± 26% and 114 ± 20%, respectively.
Regarding `C[C@@]1(C(=O)Nc2ccc(F)nc2)CCCN1c1nc(Nc2cc(C3CC3)n[nH]2)c2cccn2n1`, the cell viability in assay [1] stood at 117 ± 2.5%; in assay [2], 127 ± 2.5%.
With `CCCCCCCCCCCC(=O)NC[C@]1(C)CCC[C@]2(C)c3ccc(C(C)C)cc3CCC12` (stereo partly specified) [Lauric Acid Leelamide], the cell viability in assay [1] amounted to 93 ± 7.2%; in assay [2], 104 ± 12%.
For the molecule `O=C1NC(=O)C(c2ccccc2[N+](=O)[O-])=C1Nc1ccc(O)c(Cl)c1`, the cell viability was found to be 110 ± 9.4% in assay [1] and 120 ± 9.7% in assay [2].
Consider `CC(=O)c1c(C)c2cnc(Nc3ccc(N4CCNCC4)cn3)nc2n(C2CCCC2)c1=O` [Palbociclib], for which the cell viability is 90.4 ± 13% in assay [1] and 113 ± 9.9% in assay [2].
In the case of `COc1cc(N2CCN(C)CC2)ccc1Nc1nccc(-c2cn(C)c3cnccc23)n1`, the cell viability is 118 ± 3.1% in assay [1] and 117 ± 7% in assay [2].
For the molecule `CC(C)(C)c1cc(NC(=O)Nc2ccc(-c3cn4c(n3)sc3cc(OCCN5CCOCC5)ccc34)cc2)no1` [Quizartinib (AC220)], the cell viability was determined as 9.37 ± 9.1% in assay [1] and 3.71 ± 2.9% in assay [2].
On to `C[S+]([O-])c1ccc(-c2nc(-c3ccc(F)cc3)c(-c3ccncc3)[nH]2)cc1` (stereo unspecified), for which the cell viability is 104% and 108% and 110% in assay [1]; 110% and 114% and 112% in assay [2].
Consider `CN1CCN(c2ccc(Nc3cc(-c4cccc(-n5ccc6cc(C7CC7)cc(F)c6c5=O)c4CO)cn(C)c3=O)nc2)CC1`, for which the cell viability in assay [1] stood at 99.6 ± 8.6%; in assay [2], 107 ± 8.8%.
On to `CC(C)(C)NS(=O)(=O)c1cncc(-c2cc(F)c3nc(N)nn3c2)c1`, for which the cell viability in assay [1] is 95.9 ± 22%; in assay [2], 105 ± 1.1%.
Take `O=C(c1ccc(F)c(F)c1Nc1ccc(I)cc1F)N1CC(O)([C@@H]2CCCCN2)C1` [Cobimetinib]: the values for the cell viability in assay [1] and in assay [2] were 87.1 ± 14% and 103.3 ± 0.5%, respectively.
For `O=C(Nc1cc(Cl)cc2c1[nH]c1cnccc12)c1cccnc1` the same measures were 110 ± 1.9% and 110.7 ± 0.66%.
Take `COc1cc2ncnc(Nc3cccc(Br)c3)c2cc1OC`: the cell viability was 93.4% and 102% in assay [1]; 99.1% and 113% in assay [2].
